# Screening data as filed in PubChem.
# Cruzain noTriton – blocks cruzain activity in detergent-free assay | Potency, µM, most hits filed as inhibitors | AID 1476 | 200,000 compounds, 2.3% hits | purified cruzain, Z-FR-AMC fluorescence, no detergent; further: nearly all actives have a fitted effect of over 40% in size
#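 Purified cruzain at 1.5 nM, pre-incubated 15 min with compound at room temperature in 100 mM sodium acetate pH 5.5, 5 mM DTT, 0.00005% Triton X-100. Reaction started with 2 uM Z-FR-AMC; AMC fluorescence increase over 60 s gives rate.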
# Cruzain inh Det – inhibitors of Trypanosoma cruzi cruzain with detergent | Potency, µM, most hits filed as inhibitors | 200,000 compounds, 0.43% hits | P25779 | purified cruzain, Z-FR-AMC fluorescence, 0.01% Triton; further: nearly all actives have a fitted effect of over 40% in size
#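 Purified cruzain (1.5 nM final) was preincubated with compounds for 15 min at room temperature in 100 mM sodium acetate pH 5.5, 5 mM DTT, 0.01% Triton X-100. Reaction started with 2 uM Z-FR-AMC; AMC fluorescence change over 60 s gave activity.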
# NS1 function inh – influenza NS1 inhibition. Potency, µM (titrated, usually from 46.1 µM). 270,000 compounds, 0.4% hits. AID 2326; calls by dose curve; further: actives are rising curves; nearly all actives have a fitted effect of over 50% in size
#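 A cell-based growth assay was used: compounds that relieve NS1-induced slow growth of budding yeast raise OD600. Assay medium was yeast nitrogen base with ammonium sulphate and -URA supplement, pH 6.0, with 2% galactose.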
# Papain inh – counter-screen for cruzain inhibitors: papain inhibition; shares compounds with Cruzain inh Det; purified papain, Z-FR-AMC fluorescence cleavage; Potency, µM, most hits filed as inhibitors; 410 compounds, 41% hits; AID 2161; further: nearly all actives have a fitted effect of over 35% in size
# Target sequence (P00784 whole entry, looked up): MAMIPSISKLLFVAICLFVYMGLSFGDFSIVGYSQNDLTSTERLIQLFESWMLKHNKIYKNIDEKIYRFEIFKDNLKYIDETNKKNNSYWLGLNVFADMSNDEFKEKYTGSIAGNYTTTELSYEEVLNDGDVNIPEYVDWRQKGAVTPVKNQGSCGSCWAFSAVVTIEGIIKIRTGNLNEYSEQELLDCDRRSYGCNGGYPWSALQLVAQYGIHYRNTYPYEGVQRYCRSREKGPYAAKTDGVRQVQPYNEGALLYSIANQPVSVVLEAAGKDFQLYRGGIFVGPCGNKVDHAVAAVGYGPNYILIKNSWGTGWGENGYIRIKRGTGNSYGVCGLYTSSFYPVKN
# Flu NS1 inh – validation of influenza NS1 protein function inhibitors | influenza NS1 function cell assay, 15-point titration | AID 492980 | 1,400 tested, under 10 active | activity change, negative = inhibition, % at 32.9 µM | shares compounds with NS1 function inh; calls by dose curve
# Flu PR8 replic – influenza NS1 inhibitors: inhibition of influenza A/PR/8/34 replication | 95 compounds, 30% hits | MDCK infected influenza A/PR/8/34, virus titer TCID50; active compounds read low | virus titer (log TCID50), log10 TCID50 at 5 µM | shares compounds with NS1 function inh; call rule not given here
# Numbers stand for hits; - = inactive; ? = inconclusive; . = no result shown. Many of the other results were omitted from the sample, so hits are more common in it than they were. Unless noted, the call rests on the fitted dose curve; in most records, active means well fitted curve in the direction sought with a large enough effect; inconclusive means small, poorly fitted or top-dose-only effect, or another doubt; inactive means no such curve, though single readings can be large; an effect the other way counts as inactive or inconclusive.
SMILES,Cruzain noTriton,Cruzain inh Det,NS1 function inh,Flu NS1 inh,others
COc1cc2c(cc1OC)[C@H](C)N(CC1C(=O)O[C@@H]3C[C@@]4(C)CCC[C@H](C)[C@@]45OC5[C@H]13)CC2 (stereo not given in full),-,-,.,.,
Cc1cc(C)cc(NC(=S)NCc2cccn2C)c1,-,-,10µM,-,
CCN(CCO)c1nc(SC)nc2c1sc1nc(-c3ccco3)c3c(c12)CCC3,6.3µM,8.9µM,?,-,Papain inh=13µM
N[C@@H](Cc1cc(-c2ccc(Cl)cc2Cl)cc(CP(=O)(O)O)c1O)C(=O)O,-,-,.,.,
Nc1nonc1-c1nc2ccccc2n1CC(=O)Nc1cccc(Cl)c1Cl,-,-,.,.,
COc1ccc2c(c1)O[C@H](c1ccc3c(c1)OCO3)[C@@H](OC(=O)NS(=O)(=O)c1ccc(C)cc1)C2=O,-,-,.,.,
COc1ccc(C2N(c3ccc(OC)cc3)C(=O)C3CCCN32)cc1 (stereo not given),-,-,-,.,
C=CCn1c(=NC(=O)c2ccc(S(=O)(=O)N3CCc4ccccc4C3)cc2)sc2cc(S(N)(=O)=O)ccc21,-,-,-,.,
Cc1cccc(N2CCN(C(=O)C3CCCN(S(=O)(=O)c4ccc5c(c4)oc(=O)n5C)C3)CC2)c1C (stereo not given),-,-,.,.,
CCCCNC(=O)CCCn1c(=O)c2ccccc2n(Cc2cccc(Cl)c2)c1=O,-,-,.,.,
COc1ccc(Nc2nc(NCc3ccco3)nc(N/N=C/c3ccc(O)cc3)n2)cc1,-,-,11µM,?,
Cc1ccc2c(C)nc(/N=C(\N)NC(=O)N3c4ccccc4Sc4ccccc43)nc2c1,?,-,?,-,
C[N+](C)(C)CCN[N@@+]1(C)CCCc2ccccc21,-,-,-,.,
O=C(O)C=Cc1ccc(Cn2ccnc2)cc1,-,-,.,.,
Cc1ccc(CSCCNC(=O)C2CCN(S(=O)(=O)Cc3ccccc3)CC2)cc1,-,-,.,.,
c1ccc(-c2nnc(CN3CCCc4ccccc43)o2)cc1,?,-,?,?,
O=c1cc(O)cc(/C=C/c2ccc(O)c(O)c2)o1,-,-,6.3µM,-,
Cc1ccccc1OCCn1c(CCNC(=O)C2CCCCC2)nc2ccccc21,-,1.4µM,.,.,Papain inh=-
Cc1ccc(NC(=O)C(=O)NCCc2sc(-c3ccc(Cl)cc3)nc2C)cc1C,-,-,.,.,
COC(=O)c1cc(-c2ccc3ccccc3c2)[nH]c(=O)c1C#N,-,-,-,.,
CCCn1c(C)nc2c(Nc3ccccc3)nc(C)nc21,-,-,.,.,
COc1nc(N(c2ccccc2)c2ccccc2)nc(-n2ccnc2)n1,-,-,-,.,
O=C(CCC(=O)N(CC(=O)NC1CCCCC1)Cc1cccs1)Nc1nccs1,.,.,6.3µM,-,
Cc1nn2c(=O)cc(COC(=O)c3ccc(NC(=O)c4cccc(Br)c4)cc3)nc2s1,-,-,.,.,
CCn1c(CN2CCCCC2)nc2cc(NC(=O)COc3ccccc3C(C)(C)C)ccc21,-,-,.,.,
SMILES,Cruzain noTriton,Cruzain inh Det,NS1 function inh,Flu NS1 inh,others
Cc1ccccc1-n1c(=O)cc(NCc2ccc3c(c2)OCO3)[nH]c1=O,-,-,?,-,
COCCn1c(=NC(=O)c2ccc(S(=O)(=O)N3CCc4ccccc4C3)cc2)sc2cc(S(N)(=O)=O)ccc21,?,-,-,.,
Cc1ccc(CCNS(=O)(=O)c2cc(-c3cc(C)no3)ccc2C)cc1,-,-,.,.,
CCn1cc(C(=O)NCc2ccccc2Cl)c(=O)c2cc(S(=O)(=O)N3CCCCC3)ccc21,-,-,.,.,
c1ccc(-c2csc(NC3CCCCC3)n2)cc1,.,.,-,.,
Cc1ccc2nc3c(cc(C(=O)NC4CCCC4)c(=N)n3C(C)C)c(=O)n2c1,-,-,.,.,
CC1(C)Cc2c(C#N)c(N3CCN(C(=O)c4ccccc4)CC3)nc(-c3ccco3)c2CS1,25µM,28µM,8.9µM,-,Papain inh=7.9µM
CCCCn1c(SCC(=O)N2c3ccccc3Sc3ccccc32)nc2c1c(=O)n(C)c(=O)n2C,-,-,11µM,-,
COC(=O)c1sc2cccc(F)c2c1S(=O)(=O)Nc1cc(C)c(Cl)cc1OC,-,-,.,.,
N#CCOc1nc(N2CCOCC2)nc(N2CCOCC2)n1,-,-,-,.,
CCOC(=O)c1c(-c2cccc([N+](=O)[O-])c2)csc1NC(=O)CCCOc1ccccc1OC,-,-,-,.,
CCOc1ccccc1NC(=O)C(C)Sc1cc(-c2ccccc2)nc(C)n1 (stereo not given),-,-,.,.,
Cc1ccc(CNC(=O)c2cc(C)nn2-c2ccccc2)cc1,.,.,-,.,
CCCCC=O,-,-,.,.,
COc1cc(/C=N/NC(=O)COc2ccccc2C)ccc1OC(=O)c1cccs1,-,-,-,.,
O=C(NCCc1nc2ccccc2n1CCOc1ccccc1)C1CCCCC1,.,.,.,.,Papain inh=-
CCOC(=O)c1c(C)[nH]c(CCC(=O)NCc2cc(Br)ccc2OC)c1C,-,-,.,.,
COCc1oc2ccc(NS(=O)(=O)c3ccc(C)cc3)cc2c1C(=O)OC,-,-,.,.,
O=C(CSc1ncc2c(n1)-c1cc(Cl)ccc1N(Cc1ccccc1)S2(=O)=O)NCCc1ccccc1,-,-,.,.,
Cc1ccc(CCN2CC(C(=O)NC3CCCCC3)CC2=O)cc1 (stereo not given),.,.,-,.,
COc1ccc(C2=C(C)C(=NCCCN3CCN(c4cc(C)ccc4C)CC3)NS2(=O)=O)cc1,-,-,.,.,
CN(C)c1nc(C#N)nc(N(C)C)n1,.,.,.,.,Papain inh=11µM
O=C1CCC=C1C(O)c1ccc(Cl)cc1 (stereo not given),-,-,.,.,
